The record followed here is the antibiotic and cytotoxicity screens of Wong et al. (2023).

Structures are written as SMILES. Out of some 39,000 compounds screened, about 3,300 (8.5%) were called active. This is one part of a sample in which actives are shown more often than they occur.

The assay deals with HepG2. Kind of assay: cytotoxicity call (relative viability < 0.9). As to conditions: 10 µM.
With `C[C@H](CO)N1C[C@H](C)[C@@H](CN(C)S(=O)(=O)c2ccc(Cl)cc2)Oc2ccc(N(C)C)cc2CC1=O`, the cytotoxicity call was “inactive”.

As to `CCOC(=O)c1ccc(NC(=S)N[C@@H](NC(=O)c2ccc(Br)cc2)C(Cl)(Cl)Cl)cc1`, the cytotoxicity call was “inactive”.

For the compound `C[C@H]1CN([C@@H](C)CO)C(=O)c2cccc(NC(=O)c3cnccn3)c2O[C@@H]1CN(C)S(=O)(=O)c1ccccc1`, the cytotoxicity call is “inactive”.

In the case of `C[C@@H]1CN([C@H](C)CO)C(=O)c2cc(NC(=O)NC3CCCCC3)ccc2O[C@@H](C)CCCCO[C@H]1CN(C)Cc1ccc2c(c1)OCO2`, the cytotoxicity call is “inactive”.

For the compound `C[C@H]1CCCCO[C@H](CN(C)S(=O)(=O)c2ccc(F)cc2)[C@@H](C)CN([C@@H](C)CO)C(=O)c2cc(NC(=O)Nc3ccc(F)cc3)ccc2O1`, the cytotoxicity call is “inactive”.

On to `C[C@@H]1CN([C@@H](C)CO)S(=O)(=O)c2ccc(-c3ccncc3)cc2O[C@@H]1CN(C)Cc1ccc(Oc2ccccc2)cc1`, for which the cytotoxicity call was “inactive”.

For the compound `C[C@@H]1CN([C@@H](C)CO)C(=O)Cc2cc(NS(=O)(=O)c3ccc(Cl)cc3)ccc2O[C@@H]1CN(C)Cc1ccc(C(F)(F)F)cc1`, the cytotoxicity call is “active”.

On to `C[C@H]1CCCCO[C@H](CN(C)S(C)(=O)=O)[C@@H](C)CN([C@@H](C)CO)C(=O)c2cc(NS(=O)(=O)c3cn(C)cn3)ccc2O1`, for which the cytotoxicity call was “inactive”.

`C[C@H](CO)N1C[C@H](C)[C@@H](CN(C)S(=O)(=O)c2ccc(F)cc2)Oc2ccc(NS(=O)(=O)c3ccccc3)cc2CC1=O`: the cytotoxicity call is “inactive”.

In the case of `COCC#Cc1ccc2c(c1)O[C@@H](CN(C)S(=O)(=O)c1ccc(F)cc1)[C@H](C)CN([C@@H](C)CO)S2(=O)=O`, the cytotoxicity call was “inactive”.

On to `COc1ccc(NC(=O)Nc2ccc3c(c2)CC(=O)N([C@@H](C)CO)C[C@H](C)[C@@H](CN(C)Cc2ccc(Oc4ccccc4)cc2)O3)cc1`, for which the cytotoxicity call is “inactive”.

For the compound `CC(C)(C)[S@](=O)N1Cc2cc(C(=O)NCCN3CCCCC3)nc(-c3cccc(-c4ccc(C#N)cc4)c3)c2[C@@H]1CCO`, the cytotoxicity call was “inactive”.

For `C[C@H]1CNC(=CC(=O)c2ccccc2)C(=O)N1`, the cytotoxicity call was “inactive”.

`Cc1ccc(S(=O)(=O)Nc2ccc3c(c2)C(=O)N([C@@H](C)CO)C[C@@H](C)[C@@H](CN(C)S(=O)(=O)c2ccc(Cl)cc2)OCCCC[C@H](C)O3)cc1`: the cytotoxicity call is “inactive”.

Take `O=C1CSC(/N=C/c2ccccc2O)=NN1`: the cytotoxicity call was “active”.

In the case of `CCCN(CCC)S(=O)(=O)c1ccc(C(=O)N(c2cccc(SC)c2)[C@H]2OC(=O)c3ccccc32)cc1`, the cytotoxicity call was “inactive”.

As to `COc1ccc(NC(=O)Nc2cccc3c2O[C@H](CN(C)Cc2ccc(-c4ccccc4)cc2)[C@H](C)CN([C@H](C)CO)C3=O)cc1`, the cytotoxicity call was “active”.

On to `C[C@H](CO)N1C[C@H](C)[C@H](CN(C)C(=O)Nc2ccccc2)Oc2ccc(NC(=O)Nc3ccc(C(F)(F)F)cc3)cc2CC1=O`, for which the cytotoxicity call is “active”.

`O=C(O)CNC(=O)C(=O)O`: the cytotoxicity call is “active”.

Turning to `C[C@H]1CN([C@@H](C)CO)C(=O)c2cc(C#CCN(C)C)cnc2O[C@H]1CN(C)S(=O)(=O)c1ccccc1`, the cytotoxicity call was “inactive”.

Regarding `CCCCCS(=O)(=O)CCCCCCCCCCn1c(-c2ccc(O)cc2)c(C)c2cc(O)ccc21`, the cytotoxicity call is “active”.

As for `CCN(CC)c1ccc(N2CC=C[C@@]34O[C@@H]5/C=C\CCCOC(=O)[C@@H]5[C@H]3C(=O)N([C@@H](C)CO)[C@@H]4C2=O)cc1`, the cytotoxicity call is “inactive”.

In the case of `O=c1cc(Cl)[nH]c(=O)[nH]1`, the cytotoxicity call is “inactive”.

Consider `C[C@H]1CN([C@@H](C)CO)C(=O)c2cc(C#CC3(O)CCCC3)cnc2O[C@H]1CN(C)C(=O)Cc1ccccc1`, for which the cytotoxicity call was “inactive”.

On to `O=C1CCc2ccc(OCCCCN3CCN(c4cccc(Cl)c4Cl)CC3)cc2N1`, for which the cytotoxicity call was “active”.

Consider `COc1ccc(CN(C)C[C@@H]2OCCCC[C@@H](C)Oc3ccc(NC(=O)Nc4ccc(OC)cc4)cc3C(=O)N([C@H](C)CO)C[C@H]2C)cc1`, for which the cytotoxicity call is “inactive”.
